Measurements taken from PubChem BioAssay AID540357 (National Center for Advancing Translational Sciences (NCATS), 2011).
The source made the active and inactive calls.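 Rule for the calls: active = compounds whose fitted potency in the phosphatase confirmation test is under 20 µM; inconclusive = potency fitted but weaker than 20 µM; inactive = no potency could be fitted.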

What follows are compounds tested against Protein phosphatase EYA2 (Homo sapiens) (UniProt O00167) (assay: Inhibitors of Eya2ED: Hit Confirmation in Malachite Green Secondary Assay). Conditions: phosphopeptide, malachite green absorbance.
Sequence of Protein phosphatase EYA2 (Homo sapiens) (O00167 whole entry, looked up): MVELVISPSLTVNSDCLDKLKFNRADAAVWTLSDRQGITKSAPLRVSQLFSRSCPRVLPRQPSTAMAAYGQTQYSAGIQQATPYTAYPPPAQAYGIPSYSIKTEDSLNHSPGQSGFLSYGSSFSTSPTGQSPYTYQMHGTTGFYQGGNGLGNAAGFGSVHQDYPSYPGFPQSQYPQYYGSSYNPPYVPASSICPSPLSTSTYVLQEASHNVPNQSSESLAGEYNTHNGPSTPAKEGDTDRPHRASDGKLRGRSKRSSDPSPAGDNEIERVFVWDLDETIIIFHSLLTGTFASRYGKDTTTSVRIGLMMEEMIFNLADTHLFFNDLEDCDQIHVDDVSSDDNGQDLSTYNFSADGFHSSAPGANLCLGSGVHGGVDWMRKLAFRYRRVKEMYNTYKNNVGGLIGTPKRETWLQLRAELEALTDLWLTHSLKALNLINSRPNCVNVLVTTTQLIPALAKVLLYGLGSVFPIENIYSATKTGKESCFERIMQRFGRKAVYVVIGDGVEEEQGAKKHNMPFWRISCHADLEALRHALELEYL
Description: The Eya proteins (Eya1-4) were originally identified as essential co-activators of the Six1 transcription factor. […] Knockdown of Six1 decreases cancer cell proliferation and metastases in several different cancer models. […] A fluorescence-based HTS assay has been perfomed against the Molecular Libraries Small Molecule Repository (MLSMR) and has the AID 488837 in this database. In order to confirm the hits obtained from the primary screen several follow-up screens have been/will be carried out. This secondary screen uses a different substrate and a different detection method and will help eliminate false positives obtained from the primary screen. More specifically, this assay measures phosphatase activity by measuring inorganic phosphate, the product of the hydrolysis of the phosphate group on the protein substrate. The inorganic phosphate is detected with malachite green, which in strongly acid conditions, produces a complex which is green and is detected by absorbance. NIH Chemical Genomics Center [NCGC] NIH Molecular Libraries Probe Centers Network [MLPCN] MLPCN Grant: DA030559-01 Assay Submitter (PI): Rui Zhao, University of Colorado, Denver
Phospatase assay (25ul) was carried out in transparent, 96-well, half-area microplates. […] After 20 minute incubation at room temperature, the absorbance was read at 620nm using a Spectramax PLUS 384 plate reader by Molecular Devices. […]

SMILES	Potency
CCNC(=S)NNC(=O)c1csc2ccccc12	16.8 µM (active)
